Giardia FBPA inh: blocks Giardia fructose-bisphosphate aldolase activity | A8B2U2 | purified Giardia FBPA | Potency, µM (doses to about 59.6 µM), without a hit: top-dose activity, negative = inhibition, usual class: inhibitors | hit rate 0.71% among 290,000; further: potency means the concentration at half of the fitted maximal effect; on the % scale 0 is the no-effect control and ±100 the full control effect; nearly all actives have a fitted effect of over 55% in size
Target sequence (A8B2U2 whole entry, looked up): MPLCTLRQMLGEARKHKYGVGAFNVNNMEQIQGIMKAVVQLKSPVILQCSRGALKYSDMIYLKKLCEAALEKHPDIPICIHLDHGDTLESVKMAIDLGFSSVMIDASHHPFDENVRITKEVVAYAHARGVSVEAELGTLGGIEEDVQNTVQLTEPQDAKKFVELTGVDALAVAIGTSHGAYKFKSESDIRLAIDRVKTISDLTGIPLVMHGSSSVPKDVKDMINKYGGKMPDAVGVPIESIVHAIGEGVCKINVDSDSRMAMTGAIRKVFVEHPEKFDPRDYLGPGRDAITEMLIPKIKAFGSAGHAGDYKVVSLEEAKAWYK
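Giardia FBPA (40 nM reagent) was preincubated 10 min at RT with compound (up to 57.5 uM final), then substrate plus GAPDH/TPI/NAD/arsenate coupling system with diaphorase/resazurin was added; resorufin fluorescence (525/598 nm) was read after 20 min.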
Pf growth 48h: inhibits P. falciparum growth in the first generation, 48 h; Potency, µM (doses to about 28.7 µM), for inactives: at the highest dose activity change, negative = inhibition, most hits filed as inhibitors; AID 504832; P. falciparum luciferase growth in erythrocytes, 48 h; hit rate 5.9% among 310,000; further: potency means the concentration at half of the fitted maximal effect; on the % scale 0 is the no-effect control and ±100 the full control effect
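Here the parasites carry a stable luciferase gene and grow inside erythrocytes in Albumax-based RPMI medium with compound for one erythrocytic cycle. Activity is scored as loss of luminescent signal.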
Pf growth 96h: P. falciparum growth inhibition at 96 hour, primary screen for plastid delayed-death inhibitors | P. falciparum luciferase reporter growth, 96 h | Potency, µM (highest dose often 28.7 µM), without a hit: at the top dose activity change, negative = inhibition, hits mostly inhibitors | hit rate 6.9% among 320,000 | AID 504834; further: potency means the concentration at half of the fitted maximal effect; on the % scale 0 is the no-effect control and ±100 the full control effect
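Readout is luminescence from an integrated firefly luciferase in P. falciparum. Red cells, 2% hematocrit and 0.05% parasitemia final, were cultured with compound through two parasite generations (96 hours) at 37 C, 5% CO2.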
Shiga toxin inh: Shiga toxin inhibition. hit rate 9.2% among 290,000. Vero cells, Shiga toxin protein synthesis inhibition reporter. AID 2315. inhibition, % at 38.7 µM; in the data active means inhibition mostly above about 28%, no sharp cut-off; inactive means mostly below about 43%; further: 0% is about no effect
CHX counter: affects cycloheximide protein synthesis inhibition readout, counter-screen | hit rate 12% among 300,000 | max response, % | cell reporter, cycloheximide protein synthesis inhibition counterscreen | AID 2314; in the data active means max response mostly above about 13%, no sharp cut-off; inactive means mostly below about 14%; further: read at 38.3 µM for the half of the compounds with a filed dose; 0% is about no effect
NS1 function inh: inhibitors of influenza NS1 protein function; hit rate 0.4% among 270,000; Potency, µM (series often up to 46.1 µM), without a hit: at the highest dose activity, positive = more growth; calls by dose curve; further: potency means the concentration at half of the fitted maximal effect; actives are rising curves; nearly all actives have a fitted effect of over 50% in size
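Read-out: OD600 growth recovery of NS1-expressing budding yeast. Cells grown overnight at 30C in -URA glucose medium, washed, resuspended and diluted 1:100 in 2% galactose assay medium, pH 6.0. Same strain lacking NS1 served as positive control.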
The depositor's hits bear a star; ? = inconclusive; nt = no result shown; [ ] = another dose, or the depositor's remark. An excerpt weighted towards active compounds, which were near 21% of everything screened. Unless noted, the call rests on the fitted dose curve; in most records, active means well fitted curve in the direction sought with a large enough effect; inconclusive means small, poorly fitted or top-dose-only effect, or another doubt; inactive means no such curve, though single readings can be large; an effect the other way counts as inactive or inconclusive.

SMILES | Giardia FBPA inh | Pf growth 48h | Pf growth 96h | Shiga toxin inh | CHX counter | NS1 function inh
CS(=O)(=O)Cc1ccc(C(=O)Nc2cccc(-c3nc4ccccc4[nH]3)c2)cc1 | -19.4% | -43.9% | 8.28µM* | 16.7 | 5.5 | -17.1%
Cc1nn(CCO)c2nc(-c3cccs3)cc(C(F)(F)F)c12 | 0.0% | 4.2% | -0.3% | -4.1 | 10.2 | 27.4%
O=C(Nc1ccc(Br)cn1)c1coc(=O)c(Br)c1 | 5.8% | 7.9% | 6.3% | 49.2* | 44.8* | 5.3%
CCOc1ccc(NC(=O)Nc2cccnc2)cc1 | -4.6% | 51.3% | 10.9% | 60.0* | 24.9* | -1.9%
CCc1ccc(S(=O)(=O)Nc2ccc(-c3ccc4nncn4n3)cc2)s1 | nt | 42.1% | ? | nt | nt | nt
COc1ccc(C(=S)N(C)C)cc1OC | -0.6% | 14.7% | 8.28µM* | -19.3 | -2.3 | -5.0%
CC[C@H](C)[C@H](NC(=O)[C@H](Cc1ccc(O)cc1)NC(=O)[C@H](Cc1cnc[nH]1)NC(=O)[C@H](CCCNC(=N)N)NC(=O)[C@H](CC(C)C)NC(=O)[C@H](C)NC(=O)[C@H](CO)NC(=O)[C@H](Cc1ccc(O)cc1)NC(=O)[C@H](Cc1ccc(O)cc1)NC(=O)[C@H](CCCNC(=N)N)NC(=O)[C@H](C)NC(=O)[C@H](CC(C)C)NC(=O)[C@H](CC(=O)O)NC(=O)[C@H](CCC(=O)O)NC(=O)[C@H](C)NC(=O)[C@@H]1CCCN1C(=O)[C@H](C)NC(=O)[C@H](CC(=O)O)NC(=O)[C@H](CCC(=O)O)NC(=O)CNC(=O)[C@@H]1CCCN1C(=O)[C@H](CC(N)=O)NC(=O)[C@H](CC(=O)O)NC(=O)[C@@H]1CCCN1C(=O)[C@H](CCCCN)NC(=O)[C@H](CO)NC(=O)[C@@H]1CCCN1C(=O)[C@@H](N)Cc1ccc(O)cc1)C(=O)N[C@@H](CC(N)=O)C(=O)N[C@@H](CC(C)C)C(=O)N[C@H](C(=O)N[C@H](C(=O)N[C@@H](CCCNC(=N)N)C(=O)N[C@@H](CCC(N)=O)C(=O)N[C@@H](CCCNC(=N)N)C(=O)N[C@@H](Cc1ccc(O)cc1)C(N)=O)[C@@H](C)O)[C@@H](C)CC | 4.0% | nt | nt | -10.2 | 0.9 | nt
Brc1ccc(Oc2ncc(CN3CCOCC3)s2)cc1 | 2.8% | 83.8% | 76.9% | 40.7 | 33.0* | -22.3%
COc1ccc(NC(=O)Nc2cccc(C)n2)c(OC)c1 | 4.8% | 7.0% | ? | 38.6* | 33.0* | 3.8%
COc1cccc(-c2nc(C=O)cs2)c1 | -6.7% | 5.4% | 4.7% | 30.7* | 12.9 | nt
O=C(NCCc1ccc(F)cc1)c1coc(=O)c(Br)c1 | 1.8% | 10.0% | 37.2% | 31.6 | 13.6 | 1.1%
Cc1ccc(CNC(=O)CSCc2ccccc2)cc1 | 0.2% | 42.2% | 13.1% | 71.3* | 29.3* | -4.9%
O=C(Nc1ccc2ccccc2n1)c1ccccc1Cl | -15.1% | 194.4% | 391.5% | 55.8* | 39.2* | -3.1%
O=C(N/N=C/c1c(Cl)cccc1Cl)c1ccccc1F | 3.9% | 23.5% | ? | 45.7* | 25.9* | 49.4%
Cc1cc(-c2c(C)[nH]n(-c3ccc(Cl)cc3)c2=O)n(-c2ccc(Cl)cc2)n1 | 3.9% | ? | 1.04µM* | 14.1 | 8.3 | 11.7%
O=C(NC1CCCCCC1)C1c2ccccc2C(=O)N1Cc1cccs1 (centres undefined) | 2.6% | -35.1% | 28.8% | -10.6 | -1.1 | -11.2%
CCNC(=O)NC(=O)CSc1ccc(S(=O)(=O)N2CCCCC2)cn1 | nt | ? | 5.22µM* | nt | nt | nt
O=C(NCc1ccccn1)C1CCCN(Cc2cnn(-c3ccccc3)c2-n2cccc2)C1 (centres undefined) | 0.7% | ? | 0.8% | -16.6 | 2.4 | 2.6%
COc1ccc(CCNC(=O)CSc2ccsc2[N+](=O)[O-])c(OC)c1 | 0.1% | ? | 1.65µM* | 3.5 | -1.5 | nt
CCOc1cc(/C=C/c2cc(C(=O)O)c3ccccc3n2)ccc1O | ? | 27.5% | 61.1% | 2.9 | -0.3 | 0.9%
CCCCc1nc2cc(C(=O)N3CCCC(COC)C3)ccc2o1 (centres undefined) | 8.5% | 40.5% | ? | 73.4* | 62.6* | -26.3%
O=C(CNC(=O)c1sc2ccccc2c1Cl)NCc1cccc(C(F)(F)F)c1 | nt | ? | -2.5% | nt | nt | nt
COc1ccc(NC(=O)CN(C)CC(=O)N2CCCCCC2)cc1 | nt | -23.3% | 67.1% | nt | nt | nt
CCOc1ccc2[nH]c3c(=O)n(CCc4ccc(OC)cc4)cnc3c2c1 | 7.4% | -9.0% | 26.5% | 23.1 | -3.3 | 11.8%
O=C(CCN1C(=O)S/C(=C\c2ccccc2)C1=O)N1CCCCC1 | nt | -5.1% | 26.9% | 74.9* | 26.8* | -2.7%
SMILES | Giardia FBPA inh | Pf growth 48h | Pf growth 96h | Shiga toxin inh | CHX counter | NS1 function inh
CCOC(=O)c1sc(NC(=O)c2ccc(C)s2)cc1C | -1.3% | 161.8% | 0.0% | 68.5* | 65.1* | -19.6%
Cc1cc(C)c(C(=O)COC(=O)c2c(C)noc2C)cc1C | nt | 1.6% | 15.8% | nt | nt | nt
O=C(Nc1ccc(N2CCOCC2)c(Cl)c1)c1ccc([N+](=O)[O-])o1 | ? | 10.4µM* | 14.1% | 17.0 | 18.9* | -39.0%
COc1ccc(CCNC(=O)c2cc3c(=O)n4cccc(C)c4nc3n(Cc3ccco3)c2=N)cc1OC | -11.5% | 13.1µM* | 1.65µM* | 10.8 | 14.0 | ?
C/C(=N\NC(=O)c1cc(C)nc2ccccc12)c1ccc([N+](=O)[O-])cc1 | 4.7% | ? | -26.4% | -1.1 | 6.3 | 10.8%
Cc1ccc(C(O)(CNCc2ccccc2)c2ccccc2)cc1 (centres undefined) | 1.6% | ? | ? | -1.2 | 4.1 | -1.9%
Cc1c(Cl)cccc1NC(=O)NCc1ccccn1 | 1.6% | -6.2% | -3.5% | 31.1 | 15.0* | -3.7%
COc1ccc(/C=C/C(=O)O/N=C(\N)c2cccnc2)cc1OC | -13.1% | ? | ? | 24.9 | 28.6* | -8.6%
CC(c1ccccc1)c1nnc(NC(=O)Nc2ccccc2F)s1 (centres undefined) | 11.7% | -11.7% | 6.7% | 72.5* | 44.9* | 0.8%
O=C(NCCCC(NC(=O)OCc1ccccc1)C(=O)O)OCc1ccccc1 (centres undefined) | 4.3% | 3.8% | 6.57µM* | -3.9 | -1.8 | ?
O=C(c1c(Cl)cccc1Cl)N1CCN(c2ccccn2)CC1 | 10.5% | -17.0% | nt | -10.4 | -2.5 | -0.7%
COCCn1c(C)cc(C(=O)CSc2cc(C)c3ccccc3n2)c1C | 1.0% | -23.8% | -4.4% | 14.1 | 10.9 | 19.9%
Cc1ccc(C(=O)C[n+]2ccccc2C)cc1[N+](=O)[O-] | -0.5% | 22.3% | ? | -4.2 | -1.7 | -2.9%
CCOC(=O)c1ccccc1OCc1cc(/C=N/NC(=O)c2cccnc2)ccc1OC | 0.7% | 8.5% | 35.3% | 19.7 | 1.3 | -9.1%
Cc1ncc(CO)c(/C=N/Nc2ccc(C(F)(F)F)cn2)c1O | -18.2% | ? | 2.33µM* | -3.7 | -4.2 | 3.5%
CC(=O)Nc1ccc(NC(=O)c2c(C)nn(-c3ccccc3)c2Cl)cc1C | -1.2% | 6.5% | 14.0% | 27.7 | -2.4 | -0.5%
CCn1c(COc2ccccc2C)nnc1SCC(=O)CC(=O)Nc1ccccc1 | 9.8% | 10.4µM* | 25.7% | -1.7 | 5.3 | ?
CCCCC/C=C\C/C=C\CCCCCCCC(=O)NCCCC(=O)O | 7.1% | nt | nt | nt | nt | nt
O=C(C1CCN(S(=O)(=O)c2cccs2)CC1)N1CCN(c2ccccc2)CC1 | 4.9% | nt | ? | -31.1 | -2.5 | 0.8%
COC(=O)[C@@H]1C[C@H]2CC[C@H](O)C[C@H]2N1CC1CC1 | -7.7% | nt | nt | nt | nt | nt
COc1cccc(NC(=O)NCCc2ccc(Cl)cc2)c1 | -0.1% | ? | -12.7% | 53.7 | 24.3* | -6.5%
O=c1nccc(N/N=C/c2cccc(O)c2)[nH]1 | ? | 69.8% | 44.4% | 2.3 | 26.3* | 2.2%
c1ccc2[nH]c(-c3cscn3)nc2c1 | -8.9% | 84.7% | 13.7% | 102.2* | 52.9* | -9.7%
